Results filed as inconclusive are left out. Entries that show only a call come without a potency. Active and inactive are the calls of the source. Calls come from the whole dose curve; as a rule, active = well fitted inhibition curve with a large enough effect in the repeat runs; inconclusive = weak or mixed curves; inactive = no such curve, though single readings can be large or run the other way.
Potency is the fitted concentration of half-maximal effect.

Sequence of Cytochrome P450 2D6 (Homo sapiens) (P10635 whole entry, looked up): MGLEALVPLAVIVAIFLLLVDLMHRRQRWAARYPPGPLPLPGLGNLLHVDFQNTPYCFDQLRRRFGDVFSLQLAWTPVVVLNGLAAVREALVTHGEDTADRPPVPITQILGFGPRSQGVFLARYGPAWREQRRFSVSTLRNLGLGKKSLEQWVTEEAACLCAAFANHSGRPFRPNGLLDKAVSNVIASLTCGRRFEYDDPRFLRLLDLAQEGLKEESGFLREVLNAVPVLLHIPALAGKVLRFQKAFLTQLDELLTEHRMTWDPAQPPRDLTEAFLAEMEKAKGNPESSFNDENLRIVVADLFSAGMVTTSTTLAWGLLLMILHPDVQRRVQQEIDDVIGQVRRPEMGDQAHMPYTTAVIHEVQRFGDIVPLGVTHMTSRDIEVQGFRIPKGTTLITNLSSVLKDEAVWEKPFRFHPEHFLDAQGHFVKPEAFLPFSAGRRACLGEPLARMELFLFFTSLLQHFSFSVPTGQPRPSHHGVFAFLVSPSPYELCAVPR

One test addresses Cytochrome P450 2D6 (Homo sapiens) (UniProt P10635). Kind of test: Cytochrome P450 Family 2 Subfamily D Member 6 (CYP2D6) small molecule antagonists: luciferase reporter qHTS assay (AID 1671196). Note: nearly all actives have a fitted effect of over 50% in size. The conditions noted are these: P450-Glo CYP2D6 enzyme assay, luciferin luminescence, 1 h; series mostly up to 115 µM. The method, boiled down:
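CYP2D6 activity was followed as luminescence from its luciferin product after a 1 h NADPH-driven reaction at room temperature. Enzyme-substrate mix and compound were pre-incubated for 10 min, and the signal was read 20 min after adding detection reagent.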
`Cc1ccccc1N=C(N)N=C(N)N`: the Potency was 7.96 µM (active).
For the molecule `FB(F)F`, the Potency result is “inactive”.
Turning to `CCO[Si](OCC)(OCC)c1ccccc1`, the Potency entry is “inactive”.
The same measure, in the same setting: the same measure for `O=S(=O)(O)c1cc(O)c(O)c(S(=O)(=O)O)c1`: “inactive”.
Still for that read-out and setting: the entry for `CC(C)C1CCC(O)CC1` (stereo unspecified) is “inactive”; for `C=CN1CCCCCC1=O` it is “inactive”; for `CCCCCCCCCCCCCCCCCCO` it is “inactive”.
On the same count and under the same terms, the entry for `[O-][n+]1cccc(CO)c1` is “inactive”; for `CC(=O)NC(=O)c1ccccc1O` it is “inactive”.
Turning to `COc1c(N2CCNC(C)C2)c(F)cc2c(=O)c(C(=O)O)cn(C3CC3)c12` (stereo unspecified), the Potency result is “inactive”.
With `CC1(C)OC[C@@H](COC(=O)CCc2ccc(OC[C@@H](O)CNCCNC(=O)N3CCOCC3)cc2)O1`, the Potency entry was “inactive”.
The same measure, in the same setting: the same measure for `C=CC(C)(CCC=C(C)C)OC(=O)CC` (stereo unspecified): “inactive”; for `c1ccc(Cc2ccccc2)cc1`: “inactive”; for `CC(=O)Nc1ccc(OCC(O)CNC(C)C)cc1` (stereo unspecified): “inactive”.
Still for that read-out and setting: the entry for `CC(C#N)(CCC(=O)O)N=NC(C)(C#N)CCC(=O)O` (stereo unspecified) is “inactive”; for `CCCc1nn(C)c2c(=O)[nH]c(-c3cc(S(=O)(=O)N4CCN(C)CC4)ccc3OCC)nc12` it is “inactive”.

The target of another test is Cytochrome P450 2C19 (Homo sapiens) (UniProt P33261). Kind of test: Cytochrome P450 Family 2 Subfamily C Member 19 (CYP2C19) small molecule antagonists: luciferase reporter qHTS assay (AID 1671197). Note: nearly all actives have a fitted effect of over 65% in size. The conditions noted are these: P450-Glo CYP2C19 enzyme, luciferin luminescence, 1 h; series mostly up to 52.9 µM. The method, boiled down: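 Quantitative high-throughput screen of the Tox21 library using CYP2C19 with proluciferin substrate. Reaction: NADPH regeneration, 37C, 1 h, after 10 min compound preincubation at room temperature. Readout: luminescence.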
Sequence of Cytochrome P450 2C19 (Homo sapiens) (P33261 whole entry, looked up): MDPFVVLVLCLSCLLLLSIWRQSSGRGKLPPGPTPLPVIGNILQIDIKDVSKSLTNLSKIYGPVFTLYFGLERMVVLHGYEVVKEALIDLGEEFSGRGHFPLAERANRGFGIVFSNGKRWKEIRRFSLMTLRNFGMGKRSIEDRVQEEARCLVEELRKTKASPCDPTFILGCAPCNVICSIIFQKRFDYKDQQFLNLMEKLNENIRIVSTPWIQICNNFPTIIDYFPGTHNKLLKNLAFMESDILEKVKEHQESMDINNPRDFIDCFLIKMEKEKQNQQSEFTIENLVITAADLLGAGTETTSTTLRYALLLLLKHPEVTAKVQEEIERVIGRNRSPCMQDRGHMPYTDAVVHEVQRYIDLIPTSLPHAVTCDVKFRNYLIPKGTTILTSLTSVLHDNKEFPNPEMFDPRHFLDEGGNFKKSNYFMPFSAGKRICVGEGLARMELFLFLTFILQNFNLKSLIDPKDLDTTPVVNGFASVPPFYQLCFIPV
Regarding `Cc1ccccc1N=C(N)N=C(N)N`, the Potency result was “inactive”.
Same read-out and setting: the entry for `CCO[Si](OCC)(OCC)c1ccccc1` is “inactive”; for `Cc1cccc(C)c1NC(=O)CC12CCCN1CCC2` it is “inactive”.
Regarding `CC(C)C1CCC(O)CC1` (stereo unspecified), the Potency result was “inactive”.
Still for that read-out and setting: the same measure for `CC12CCC(C(=O)C1=O)C2(C)C` (stereo unspecified): “inactive”.
Same read-out and setting: the entry for `CCCCCCCCCCCCCCCCCCO` is “inactive”; for `CC(C)C(=O)OC(=O)C(C)C` it is “inactive”; for `[O-][n+]1cccc(CO)c1` it is “inactive”.
The same measure, in the same setting: the entry for `CC(=O)NC(=O)c1ccccc1O` is “inactive”.
As to `C=C[Si](OC(C)=O)(OC(C)=O)OC(C)=O`, the Potency result is “inactive”.
Same read-out and setting: the entry for `COc1c(N2CCNC(C)C2)c(F)cc2c(=O)c(C(=O)O)cn(C3CC3)c12` (stereo unspecified) is “inactive”; for `CC1(C)OC[C@@H](COC(=O)CCc2ccc(OC[C@@H](O)CNCCNC(=O)N3CCOCC3)cc2)O1` it is “inactive”; for `C=CC(C)(CCC=C(C)C)OC(=O)CC` (stereo unspecified) it is 35.6 µM (active).
Still for that read-out and setting: the same measure for `C=C(C)C(=O)OCC1CCCO1` (stereo unspecified): “inactive”; for `CC(=O)Nc1ccc(OCC(O)CNC(C)C)cc1` (stereo unspecified): “inactive”.
Still for that read-out and setting: the same measure for `COc1cc(C(=O)NCc2ccc(OCCN(C)C)cc2)cc(OC)c1OC`: “inactive”; for `CCCC(C)C(=O)OCC` (stereo unspecified): “inactive”; for `CCCCOC(=O)CCC(C)=O`: “inactive”.
As to `CN(C)C(=O)Oc1cccc([N+](C)(C)C)c1`, the Potency entry was “inactive”.
The same measure, in the same setting: the same measure for `CCCc1nn(C)c2c(=O)[nH]c(-c3cc(S(=O)(=O)N4CCN(C)CC4)ccc3OCC)nc12`: “inactive”.

These data come from PubChem BioAssay (Tox21).
